Results reported in the supplement of paper PMC12808144.
Where a name gives a salt, the structure may show the parent alone. Unmarked numbers belong to inactive results.

Tested on: NHEM-hTERT
Assay: cell viability relative to DMSO control (fraction of DMSO control); higher = less cytotoxic, active = 0.5 or less
Conditions: 1 µM; 120 h
In short: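 Patient-derived Mel-DCC-11, its resistant subline Mel-DCC-11-R (alone and with 8 µM of its selecting drug) and NHEM-hTERT immortalized melanocytes were exposed for 120 h to 315 approved anti-cancer drugs at 1 µM in duplicate. Luminescence was read with ATPlite 1step. Viability was normalised to vehicle controls and averaged over duplicates.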

SMILES | cell viability
Cc1nc(Nc2ncc(C(=O)Nc3c(C)cccc3Cl)s2)cc(N2CCN(CCO)CC2)n1.O [Dasatinib monohydrate] | 0.506
Cc1ccc(NC(=O)c2ccc(CN3CCN(C)CC3)cc2)cc1Nc1nc(-c2cccnc2)cs1 [Masitinib] | 0.801
COc1ccc2cc1Oc1ccc(cc1)C[C@H]1c3c(cc4c(c3Oc3cc5c(cc3OC)CCN(C)[C@@H]5C2)OCO4)CCN1C [Cepharanthine] | 1.13
COc1ccc(C(Cl)=C(c2ccc(OC)cc2)c2ccc(OC)cc2)cc1 [Chlorotrianisene] | 0.795
COc1cc2ncnc(Nc3ccc(F)c(Cl)c3)c2cc1OCCCN1CCOCC1 [Gefitinib] | 0.905
CCC1(O)C(=O)OCc2c1cc1n(c2=O)Cc2cc3cc(O)ccc3nc2-1 (stereo unspecified) [Hydroxy Camptothecine] | 0.899
CO[C@H]1C[C@@H]2CC[C@@H](C)[C@@](O)(O2)C(=O)C(=O)N2CCCC[C@H]2C(=O)O[C@H]([C@H](C)C[C@@H]2CC[C@@H](OC(=O)C(C)(CO)CO)[C@H](OC)C2)CC(=O)[C@H](C)/C=C(\C)[C@@H](O)[C@@H](OC)C(=O)[C@H](C)C[C@H](C)/C=C/C=C/C=C/1C [Temsirolimus] | 0.758
C.CCN(CC)CCCC(C)Nc1ccnc2cc(Cl)ccc12.O=P(O)(O)O.O=P(O)(O)O (stereo unspecified) [Chloroquine diphosphate] | 1.27
CC(/C=C/C=C(\C)C(=O)O[C@@H]1O[C@H](CO[C@@H]2O[C@H](CO)[C@@H](O)[C@H](O)[C@H]2O)[C@@H](O)[C@H](O)[C@H]1O)=C\C=C\C=C(C)\C=C\C=C(/C)C(=O)O[C@@H]1O[C@H](CO[C@@H]2O[C@H](CO)[C@@H](O)[C@H](O)[C@H]2O)[C@@H](O)[C@H](O)[C@H]1O [Crocin] | 1.12
O=NN(CCCl)C(=O)NC1CCCCC1 [Lomustine] | 0.938
COC(=O)C[C@](O)(CCCC(C)(C)O)C(=O)O[C@@H]1C(OC)=CC23CCCN2CCc2cc4c(cc2[C@H]13)OCO4 (stereo partly specified) [Homoharringtonine] | 0.228 (active)
Cn1nnc2c(C(N)=O)ncn2c1=O [Temozolomide] | 1.01
CCc1cnn2c(NCc3ccc[n+]([O-])c3)cc(N3CCCC[C@H]3CCO)nc12 [Dinaciclib] | 0.212 (active)
CN(C)CCCN1c2ccccc2Sc2ccc(Cl)cc21.Cl [Chlorpromazine hydrochloride] | 1.06
C=CC(=O)Nc1cc(Nc2nccc(-c3cn(C)c4ccccc34)n2)c(OC)cc1N(C)CCN(C)C [Osimertinib] | 1.16
CC=Cc1ccc(OC)cc1 (stereo in doubt) [cis-Anethol] | 0.759
COc1cc2nccc(Oc3ccc(NC(=O)C4(C(=O)Nc5ccc(F)cc5)CC4)cc3)c2cc1OC [Cabozantinib] | 0.739
CC(C)[C@H](NC(=O)[C@H](CC(=O)O)NC(=O)[C@H](CCCCN)NC(=O)[C@@H](N)CCCNC(=N)N)C(=O)N[C@@H](Cc1ccc(O)cc1)C(=O)O [Thymopentin] | 1.01

SMILES | cell viability
CC(C)C[C@@H](NC(=O)[C@H](O)[C@@H](N)Cc1ccccc1)C(=O)O.Cl [Bestatin hydrochloride] | 1.08
COC(=O)/C=C/C(=O)OC [Dimethyl fumarate] | 1.33
N#CC[C@@H](C1CCCC1)n1cc(-c2ncnc3[nH]ccc23)cn1 [S-Ruxolitinib] | 0.987
Nc1nc(Cl)nc2c1ncn2[C@H]1C[C@H](O)[C@@H](CO)O1 [Cladribine] | 0.592
CO[C@@]12[C@H](COC(N)=O)C3=C(C(=O)C(C)=C(N)C3=O)N1C[C@@H]1N[C@@H]12 [Mitomycin C] | 0.685
NC(=O)c1ncn([C@@H]2O[C@H](CO)[C@@H](O)[C@H]2O)c1N [AICAR (Acadesine)] | 1.06
O=C(/C=C\n1cnc(-c2cc(C(F)(F)F)cc(C(F)(F)F)c2)n1)NNc1cnccn1 [Selinexor] | 0.73
CCN(CC)CCNC(=O)c1c(C)[nH]c(/C=C2\C(=O)Nc3ccc(F)cc32)c1C.C[C@@H](CC(=O)O)C(=O)O [Sunitinib Malate] | 1.03
O=C(CCBr)N1CCN(C(=O)CCBr)CC1 [Pipobroman] | 0.902
CCCc1cc(C)[nH]c(=O)c1CNC(=O)c1cc(-c2ccnc(N3CCN(C)CC3)c2)cc2c1cnn2C(C)C | 1.01
CCS(=O)(=O)N1CC(CC#N)(n2cc(-c3ncnc4[nH]ccc34)cn2)C1 [Baricitinib] | 1.07
Cc1ccc(NC(=O)C2(c3ccc4c(c3)OC(F)(F)O4)CC2)nc1-c1cccc(C(=O)O)c1 [Lumacaftor] | 0.997
CC(C)(C#N)c1cc(Cn2cncn2)cc(C(C)(C)C#N)c1 [Anastrozole] | 1.02
O=NN(CCCl)C(=O)NCCCl [Carmustine] | 0.992
CCCCCCCCCCCCCCCCCCOCC(O)CO (stereo unspecified) [Batyl alcohol] | 1.07
Nc1nc(F)nc2c1ncn2[C@@H]1O[C@H](CO)[C@@H](O)[C@@H]1O [Fludarabine] | 0.934
O=C(CCCCCCC(=O)Nc1ccccc1)NO [Vorinostat] | 0.871
CC(C)C[C@H](NC(=O)[C@H](Cc1ccccc1)NC(=O)c1cnccn1)B(O)O [Bortezomib] | 0.0282 (active)
